Shown are actives, neighbours in structure and some others; about 4.3% of the full set was active somewhere.
MITF TRPM1 HTS: activators of MITF-driven TRPM1 promoter activity in SK-MEL-5 cells | AID 588334 | SK-MEL-5 TRPM1-promoter luciferase, 24 h; % of positive control, neutral wells = 0 | actives 0.75% (n = 300,000) | activation, % at 12.5 µM;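 active = mean activation of at least 80% with every replicate also reaching 80%; inconclusive = mean reaches 80% but some replicate falls short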
esBAF inh: blocks esBAF chromatin remodeling in mouse ES cells. reporter increase, % at 12.5 µM. actives 2% (n = 350,000). AID 602393. Bmi1-luciferase knock-in reporter, 24 h; 100% = twice the neutral-well signal; in the data active = activation above about 40%; inconclusive = no clear call, values can overlap the other calls;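 note: a rise in the Bmi1 reporter signal indicates esBAF inhibition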
Wnt act: Wnt/beta-catenin pathway activation. actives 1.2% (n = 300,000). AID 743398. activation, % at 9.35 µM. Wnt/beta-catenin reporter cell assay, activator, plate reader; in the data active = activation above about 30%, passing the limit was not always enough; inconclusive = no clear call, values can overlap the other calls
SMARCA2 act: SMARCA2 function activation, primary screen. MG213 cells, MMTV-luciferase reporter, dexamethasone, overnight. activation, % at 9.1 µM. actives 1% (n = 370,000). AID 652017; in the data active = activation above about 7.8%
HSF1 activator: increases HSF-1 driven luciferase reporter signal; activation, % at 9 µM; actives 1.7% (n = 300,000); NIH3T3-HGL HSF-1 luciferase reporter, MG132, 8 h; 100% = twice DMSO control signal; AID 504408;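 active = mean replicate activation of at least 50% with a set share of replicates each reaching 50%; inconclusive = only one of those two conditions met; inactive = mean below 50% and too few replicates reaching it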
HSF1 inhib: HSF1 inhibition; NIH3T3-HGL HSE-luciferase, MG132-induced, luminescence 8 h; hits give low values; activity change, negative = inhibition, % at 7.5 µM (by protocol); actives 0.77% (n = 300,000); AID 2098;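 active = more than half of replicate wells show activity change below -50%, luminescence cut by over half; inconclusive = some wells, but at most half, below -50%; inactive = no replicate well below -50%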;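 note: luciferase reports HSF-1 transcriptional activity via heat shock element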
A number is an active result; - = inactive; ? = inconclusive; . = not tested or not shown.

SMILES | MITF TRPM1 HTS | esBAF inh | Wnt act | SMARCA2 act | HSF1 activator | HSF1 inhib
C[C@@H]1CCCCO[C@H](CN(C)S(=O)(=O)c2cccs2)[C@@H](C)CN([C@H](C)CO)C(=O)c2cc(NC(=O)c3ccncc3)ccc2O1 | . | - | . | . | . | .
Cc1ccccc1NC(=O)C1CCCN1S(=O)(=O)c1ccccc1C(F)(F)F (stereo unspecified) | - | - | 50 | - | . | .
Cc1ccccc1NS(=O)(=O)c1cccc(C(=O)Nc2cccc(C(=O)O)c2)c1 | - | - | - | - | - | -
N#Cc1ccccc1COC(=O)c1cc(=O)c2ccccc2o1 | - | - | - | - | 63 | -
C[C@@H]1CN([C@H](C)CO)C(=O)Cc2cc(NC(=O)Cc3ccccc3)ccc2O[C@@H]1CN(C)Cc1ccc2c(c1)OCO2 | . | - | . | . | . | .
COc1cccc2c1OC1(CCN(C(C)C)CC1)N1N=C(c3cccnc3)CC21 (stereo unspecified) | . | . | 34 | - | - | -
CCOC(=O)c1c(C)[nH]c(C(=O)Cn2nnc(-c3ccccc3Cl)n2)c1C | - | - | . | - | 61 | -
Cc1oc(-c2cc3c(cc2Cl)OCO3)nc1CN1CCCC1c1ccc(F)cc1 (stereo unspecified) | - | . | - | - | - | -51.6
O=C(C[C@@H]1CC[C@H]2[C@@H](COC[C@@H](O)CN2Cc2ccccc2)O1)NCCCN1CCOCC1 | . | - | . | . | . | .
CCc1ccc2c(c1)[C@H]1OCC[C@H]1[C@@H](c1cccs1)N2 | - | . | . | - | 69.4 | -
Cc1cnc(NC(=O)c2cccs2)s1 | - | - | - | - | 83 | -
COc1ccc(C=O)cc1CN1CCCN(Cc2ccc(Cl)cc2)S1(=O)=O | - | - | - | - | - | -80.3
Cn1cccc1-c1nc2ccc([N+](=O)[O-])cc2[nH]1 | 99 | ? | - | - | - | -
COc1ccc(OC)c2sc(NC(=O)C3=COCCO3)nc12 | - | - | - | - | - | -
CCC(C)NC(=O)C1(C)CCC(=O)N1Cc1ccccc1OC (stereo unspecified) | . | - | . | - | - | -74
CC1=C([N+](=O)[O-])C(c2ccccc2)C2=C(N1)c1ccccc1C2=O (stereo unspecified) | . | - | - | - | 57.3 | -
O=C(c1cccnc1)N1C[C@H]2[C@@H](c3ccccc31)[C@H](CO)N2Cc1ccc2c(c1)OCO2 | . | - | . | . | . | .
CCOc1ccc(/C=N/NC(=S)NC2CC3C=CC2C3)cc1 (stereo unspecified) | . | - | - | - | 52.6 | -
CC(=O)Nc1ccc(-c2nnn(CC(=O)Nc3ccc4c(c3)OCO4)n2)cc1Cl | - | . | - | - | - | -59
O=C(C[C@H]1CC[C@@H]2[C@H](COC[C@@H](O)CN2Cc2cccc(Cl)c2)O1)N1CCOCC1 | . | - | . | . | . | .
CN1CCN(/N=C/c2ccc(-c3ccccc3)cc2)CC1 | ? | - | - | - | - | -
CO/N=C/C(C#N)=C/c1ccc(OC)cc1 | - | 88 | - | - | - | -
CCOC(=O)Nc1nnc(-c2ccc(OC)cc2)s1 | - | 79.1 | . | - | - | -
CSc1ccc(/C=N/N2CCN(C)CC2)cc1 | - | - | 32.3 | - | - | -
CCN1C(=O)[C@H]2[C@@H](c3ccc(-c4ccc5c(c4)OCO5)cc3)N[C@@](Cc3ccccc3)(C(=O)OC)[C@H]2C1=O | - | - | - | - | . | .
SMILES | MITF TRPM1 HTS | esBAF inh | Wnt act | SMARCA2 act | HSF1 activator | HSF1 inhib
CC(C)C(=O)Nc1cccc(-c2csc(-c3ccccc3)n2)c1 | - | - | - | - | - | -
CCOc1ccc(C(=O)N2CCN(S(=O)(=O)c3cccs3)CC2)c(OCC)c1 | - | - | - | - | 54 | -
C[C@@H]1CN([C@H](C)CO)C(=O)c2cc(NC(=O)NC3CCCCC3)ccc2O[C@@H](C)CCCCO[C@@H]1CN(C)Cc1ccc(C(F)(F)F)cc1 | . | - | . | . | . | .
CCOc1cccc(-c2c(C(=O)N/N=C/c3ccc(C)s3)nnn2-c2nonc2N)c1 | - | - | - | - | - | -
Cc1ccc(S(=O)(=O)Nc2ccc3c(c2)C(=O)N([C@@H](C)CO)C[C@@H](C)[C@H](CN(C)C(=O)Nc2ccc(C(F)(F)F)cc2)O3)cc1 | . | - | . | . | . | .
O=C(Nc1ccc(OC(F)(F)F)cc1)c1n[nH]c(Cn2cncn2)n1 | . | - | 81 | - | - | -
COc1ccc(C2N(C(C)=O)CCCN2S(=O)(=O)c2ccc(C)cc2)cc1 (stereo unspecified) | - | - | - | - | - | -
COCC(=O)Nc1ccc2c(c1)[C@H]1C[C@@H](CC(=O)NCCN3CCCCC3)O[C@H](CO)[C@H]1O2 | . | - | . | . | . | .
O=C(Nc1ccc(Cl)cc1F)c1ccccc1Br | - | . | 49.2 | - | - | -
CC(C)NC[C@H]1[C@@H](c2ccc(C3=CCCCC3)cc2)[C@@H](CO)N1C(=O)NC(C)C | . | - | . | . | . | .
O=C(OCc1ccccc1)N1CCC2CC1c1ccc(N3CCOCC3)cc12 (stereo unspecified) | . | 47 | - | - | . | .
Cc1ccc2c(c1)CCCN2C(=O)Nc1ccc2c(c1)OCO2 | . | ? | - | - | - | -
COc1ccc(-c2cc(C(=O)N3CCN(c4ccccc4O)CC3)c3ccccc3n2)cc1OC | - | . | - | - | - | -

Compound activity (PubChem)
